This is one part of a sample in which hits are shown more often than they occur.
ST2 inh: blocks human ST2 binding to IL-33 | Q01638 | AlphaLISA ST2-Fc/biotin-IL-33 interaction, 1 h | inhibition, % for hits at 17 µM | 2.3% of 78,000 active; in the data active means inhibition above about 30%
Target sequence (Q01638 whole entry, looked up): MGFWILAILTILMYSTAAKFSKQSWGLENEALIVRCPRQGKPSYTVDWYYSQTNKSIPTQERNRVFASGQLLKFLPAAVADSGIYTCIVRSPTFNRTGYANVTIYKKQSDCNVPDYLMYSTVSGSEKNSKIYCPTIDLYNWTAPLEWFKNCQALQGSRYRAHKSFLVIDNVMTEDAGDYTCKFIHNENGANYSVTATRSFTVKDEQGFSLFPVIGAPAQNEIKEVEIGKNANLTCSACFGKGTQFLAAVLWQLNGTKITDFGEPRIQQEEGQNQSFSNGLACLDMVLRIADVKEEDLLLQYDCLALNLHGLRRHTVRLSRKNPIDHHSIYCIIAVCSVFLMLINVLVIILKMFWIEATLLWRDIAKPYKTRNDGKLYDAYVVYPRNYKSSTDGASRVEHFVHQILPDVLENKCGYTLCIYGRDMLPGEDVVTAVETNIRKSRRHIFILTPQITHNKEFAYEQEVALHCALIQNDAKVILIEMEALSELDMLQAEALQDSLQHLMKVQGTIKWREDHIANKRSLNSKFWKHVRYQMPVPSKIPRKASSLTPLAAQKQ
Starred values were filed as active, the others as inactive; i = inactive; ! = not active in a repeat.

SMILES | ST2 inh
CCN(CC)c1ncccc1CNCc1cccc2c1OCO2 | i
Cc1[nH]nc2c1C(C1CCCCC1)C(C#N)=C(N)O2 (stereo not drawn) | i
CC(C)Cn1cc(C(=O)NCCN(C)C)c2c3ccccc3n(C)c2c1=O | i
C=CC(C)(O)CC/C=C(\C)CCC(O)C(C)(C)O (stereo not drawn) | 43%*
COc1ccccc1OCCCOc1ccc(/C=C2/C(=N)N3C=CSC3=NC2=O)cc1OC | 34%*
Cc1ccc(OCC(=O)Nc2cc(-c3nc4ncccc4o3)ccc2Cl)cc1C | 30%*
Cc1c(C(=O)NCCC(C)C)oc2ccc(S(=O)(=O)N3CCCCCC3)cc12 | i
O=C(Nc1ccc(=O)n2c1[C@@H]1C[C@@H](CN(C(=O)COc3ccccc3)C1)C2)c1ccccn1 | i
Fc1ccc(CN2CCN(c3ccccn3)CC2)cc1Br | 33%*
O=C(c1ccccc1Cl)N1CCN(c2ccc([N+](=O)[O-])c(N3CCOCC3)c2)CC1 | i
CCc1ccc(S(=O)(=O)N2CCCN(S(=O)(=O)c3ccc(CC)cc3)CC2)cc1 | i
CC(=O)Nc1ccc2nc(SCC(=O)Nc3c(C)n(C)n(-c4ccccc4)c3=O)sc2c1 | i
Cc1nn(-c2ccccc2)c2sc(C(=O)NCCCO)cc12 | i
Cc1cc([N+](=O)[O-])ccc1NC(=O)CC(C)c1ccccc1 (stereo not drawn) | i
O=C1C2CC=C(Cl)CC2C(=O)N1CCCN1CCOCC1 (stereo not drawn) | i
Cc1[nH]n(-c2ccccc2)c(=O)c1C=Nc1cc([N+](=O)[O-])cc([N+](=O)[O-])c1 | i
COc1ccc(OC)c(Nc2nc(-c3sc(N)nc3C)cs2)c1 | 36%*
O=[N+]([O-])c1ccc(S(=O)(=O)c2nc3ccccc3s2)c(Cl)c1 | 54%*
NC(=O)CSc1nc2c([nH]c3ccccc32)c(=O)n1-c1ccc(F)cc1 | i
CN1C[C@@H](NS(=O)(=O)c2ccc(C#N)cc2)C[C@H]1c1nc(-c2ccccc2)no1 | 51%*
CCOc1cccc(S(=O)(=O)N=C2C=C(C(C)(C)C)C(=O)C(C(C)(C)C)=C2)c1 | i
COc1ccccc1C1CC(=O)N2CN(c3ccc(Cl)cc3)CSC2=C1C#N (stereo not drawn) | i
CCOc1cc(-c2ccc(O)cc2)cc(=O)c2c(C)oc(C)c12 | i
O=C(Nc1sc2c(c1C(=O)NCC1CCCO1)CCCC2)c1ccccc1Br (stereo not drawn) | i
Cc1ccc(-n2ncc3c([N+](=O)[O-])cc([N+](=O)[O-])cc32)cc1 | 62%*
SMILES | ST2 inh
O=C1NC(=Nc2cccc(Cl)c2Cl)S/C1=C/c1ccco1 | i
COc1cc(/C=C2\SC(N)=NC2=O)cc(Br)c1O | i
Cc1nnsc1CN(C)C(=O)[C@H](N)Cc1c[nH]c2ccccc12 | i
N#Cc1nc(COc2ccc(Br)cc2)oc1N1CCCCC1 | 64%*
Cc1[nH]nc2c1C(c1ccc(-c3ccccc3Cl)o1)C(C#N)=C(N)O2 (stereo not drawn) | i
CC(C)N(C(=O)c1ccc(C(=O)NCc2ccccc2)cc1)C(C)C | i
COc1ccc(C2=CC(=O)Nc3ccccc3S2)cc1 | i
O=C(Nc1ccccc1O)c1cc2ccccc2o1 | i
O=C1[C@H]2C3c4ccccc4C(CO)(c4ccccc43)[C@H]2C(=O)N1c1ccc(F)cc1 | i
C=CCn1c(-c2ccccc2)csc1=Nc1cccc([N+](=O)[O-])c1 | 59%*
CC(=O)Nc1ccc2cccccc1-2 | 56%*
CSc1nc2ccc(NC(=O)C3CCCCC3)cc2s1 | i
CCOc1ccc([N+](=O)[O-])cc1C1Nc2ccccc2-c2nnc(SC)nc2O1 (stereo not drawn) | i
Cc1nc(C(=O)N2CCc3c(c(C(=O)NCc4ccccc4)nn3C)C2)cs1 | i
COc1ccc(NC(=O)c2cc3c(=O)n4cccc(C)c4nc3n2C)c(OC)c1 | i
Cc1ccc(OCC(=O)N2CCN(c3ccccc3)CC2)cc1C | i
Cc1nn(-c2cccc(Cl)c2)c2c1C(c1cccc([N+](=O)[O-])c1)C(C#N)=C(N)O2 (stereo not drawn) | 45%*
NC(=O)c1c(NC(=O)c2cc([N+](=O)[O-])nn2Cc2ccccc2)sc2c1CCCC2 | i
O=C(CSc1nc(-c2ccccc2)[nH]c1-c1ccc(F)cc1)Nc1nccs1 | i
CC(C)CC(C(=O)Nc1cccc(Cl)c1)N1C(=O)c2ccccc2C1=O (stereo not drawn) | i
O=C(CC1CCCC1)N1CCC(CO)(Cc2cccc(C(F)(F)F)c2)CC1 | i
Cc1ccc(C(=O)N2CCc3ccccc32)o1 | i
COC(=O)[C@@H]1Cc2ncn(C(C)C)c2CN1C(=O)c1ccc(F)cc1 | i
CSc1ccc(C2Nc3ccccc3C(=O)N2c2ccc(C)cc2)cc1 (stereo not drawn) | i
CC1(C)CC(NC(=O)CC2CCCCC2)CC(C)(C)N1 | 34%*
SMILES | ST2 inh
COc1ccc(/C=C2/SC(N3CCN(C)CC3)=NC2=O)cc1OC | i
COc1cccc(C2CC(c3ccc(F)cc3)n3ncnc3N2)c1 (stereo not drawn) | i
CCSc1nc(-c2ccccc2)ccc1C#N | i
CN1C(=O)C(O)(CC(=O)c2cccc([N+](=O)[O-])c2)c2ccccc21 (stereo not drawn) | i
O=C(O)COc1ccc(NC(=O)C2CCCCC2)cc1 | i
Cc1[nH]n(-c2ccccc2)c(=O)c1C(c1ccco1)c1c(C)[nH]n(-c2ccccc2)c1=O | 51%*
CCC1CCCCN1C(=O)c1cc2c(=O)n3cccc(C)c3nc2n1C (stereo not drawn) | i
O=C(CSc1nc2sc3c(c2c(=O)[nH]1)CCC3)NCc1ccccn1 | i
Cc1ccc(C(c2sc3nc(C)nn3c2O)N2CCN(Cc3ccccc3)CC2)cc1 (stereo not drawn) | i
CSc1nc2ccccc2n1C1CCCCC1 | i
O=[N+]([O-])c1cc(Cl)c2cccnc2c1O | i
O=C(CNS(=O)(=O)c1cccs1)N1CCN(c2ccc(F)cc2)CC1 | i
COc1ccc(NC(=O)CN2C(=O)c3ccc([N+](=O)[O-])cc3C2=O)c(OC)c1 | i
Cc1ccc(Cl)cc1N1CCN(C(=O)C(NS(=O)(=O)c2cccs2)C(C)C)CC1 (stereo not drawn) | i
O=C(NCCNc1cccnc1)c1c(O)cccc1O | i
CCC(C)NC(=O)[C@H](Cc1ccccc1)N1Cc2ccccc2C1=O (stereo partly drawn) | i
CC1(C)C[C@@H]2C[C@@](C)(CN2c2ccnc(C(=O)NCc3cccnc3)c2)C1 | i
Cc1ccc(NC(=O)CCC(=O)O)c(C)c1 | i
CCOc1ccc(C(C)=O)cc1N1C(=O)C2C3c4ccccc4C(c4ccccc43)C2C1=O (stereo not drawn) | i
COc1ccccc1N1CCN([C@@H]2[C@H](O)[C@H](CO)O[C@@H]2CNC(=O)c2ccco2)CC1 | i
COc1cccc(NC(=O)CCc2c(C)n(C)c3cc(-c4ccccc4OC)nn3c2=O)c1 | i
COc1c(O)cc2cc(C)oc(=O)c2c1O | i
O=S(=O)(c1ccccc1)c1nc(-c2ccc(F)cc2)oc1NCc1ccccc1 | i
